Experiment [1] in a line: ATG_TAL_CIS: Attagene CIS-FACTORIAL HepG2 Assay for human TAL Basal Promoter (AID 2282966; active = hit-call score of the fitted dose curve at least 0.9, where 1 is the maximum; inactive = score below 0.9;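 note: background control endpoint measuring basal TAL promoter reporter mRNA not a specific factor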). The note with it: HepG2 Attagene cis-factorial TAL promoter reporter; actives raise or lower the signal. In a few lines:
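Background-control endpoint: basal TAL promoter reporter transcripts in transiently transfected HepG2, measured 24 h after dosing. Read-out by RT-PCR with fluorescent primer extension and capillary electrophoresis; gain or loss of signal fitted relative to DMSO.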

Experiment [2] can be described thus: ATG_TGFb_CIS: Attagene CIS-FACTORIAL HepG2 Assay for human Transforming Growth Factor (TGF) (AID 2282967; active = hit-call score of the fitted dose curve at least 0.9, where 1 is the maximum; inactive = score below 0.9). Conditions: HepG2 Attagene CIS TGFb reporter, mRNA transcription; actives raise or lower the signal. The gist of the method: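 Multiplexed cis-reporter HepG2 system, 24 h treatment; mRNA induction read by fluorescence after RT-PCR and CE; DMSO negative control, bidirectional curve fitting.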

Experiment [3] in a line: ATG_VDRE_CIS: Attagene CIS-FACTORIAL HepG2 Assay for human Vitamin D Receptor Element (VDRE) (AID 2282968; active = hit-call score of the fitted dose curve at least 0.9, where 1 is the maximum; inactive = score below 0.9). The note with it: HepG2 VDRE cis-reporter transcription, actives raise or lower the signal. The gist of the method:
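Compounds were applied for 24 h to HepG2 cells transfected with promoter-regulated reporter units. Total RNA was reverse-transcribed, and reporter amplicons were fluorescently labelled and sized by capillary electrophoresis.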

Experiment [4] deals with Nuclear receptor subfamily 1 group I member 3 (Homo sapiens) (UniProt Q14994). The experiment in a line: ATG_CAR_TRANS: Attagene TRANS-FACTORIAL HepG2 Assay for human Constitutive Androstane Receptor (CAR) (AID 2282969).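 Note: activators raise reporter mRNA above DMSO so AC50 marks induction.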 Conditions: HepG2 Attagene TRANS-FACTORIAL CAR reporter. In a few lines:
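Transiently transfected HepG2, multiplex TRANS reporters (CAR-Gal4 chimera driving GAL4-UAS reporter). 24 h dosing. Readout: reporter transcript by RT-PCR + capillary electrophoresis, fluorescence intensity; positive direction vs DMSO.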

The target in experiment [5] is Estrogen receptor (Homo sapiens) (UniProt P03372). The experiment in a line: ATG_ERa_TRANS: Attagene TRANS-FACTORIAL HepG2 Assay for human Estrogen Receptor alpha (ERa) (AID 2282970). Conditions: HepG2 Attagene TRANS ERa GAL4 reporter, mRNA. The gist of the method:
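Reporter transcripts were measured 24 h after dosing by RT-PCR with fluorescent primer extension and capillary electrophoresis. The system is transiently transfected HepG2 expressing exogenous NR-Gal4 chimeras driving GAL4-UAS reporters; DMSO is the baseline.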

In experiment [6] the target is Steroid hormone receptor ERR1 (Homo sapiens) (UniProt P11474). Put plainly: ATG_ERRa_TRANS: Attagene TRANS-FACTORIAL HepG2 Assay for human Estrogen-Related Receptor alpha (ERRa) (AID 2282971). The note with it: HepG2 Attagene TRANS reporter, ERRa transactivation. In a few lines:
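Reporter transcripts from ERRa-Gal4 chimera activity measured in transiently transfected human HepG2 cells 24 hours after dosing, using RT-PCR with 6-FAM primer extension, HpaI digestion and capillary electrophoresis; DMSO is baseline.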

Experiment [7] concerns the target X-box-binding protein 1 (Homo sapiens) (UniProt P17861). Put plainly: ATG_Xbp1_CIS: Attagene CIS-FACTORIAL HepG2 Assay for human X-box Binding Protein 1 (XBP1) (AID 2282972; active = hit-call score of the fitted dose curve at least 0.9, where 1 is the maximum; inactive = score below 0.9). Conditions: HepG2 XBP1 cis-element reporter, Attagene multiplex; actives raise or lower the signal. The gist of the method: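 Multiplexed cis-reporter readout in transfected HepG2 liver cells. Exposure lasted 24 hours. Activity in either direction was fitted against DMSO as negative control and baseline.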

Experiment [8] is described as follows: ATG_M_19_TRANS: Attagene TRANS-FACTORIAL HepG2 Assay for M19 Transcription Factor (Internal Marker) (AID 2282974). Conditions: HepG2 Attagene TRANS-FACTORIAL M19 internal marker reporter. The gist of the method: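 Multiplexed TRANS format: HepG2 liver cells bearing transient GAL4-UAS reporter units, chemical treatment 24 h, reporter transcripts quantified by RT-PCR plus capillary electrophoresis. DMSO defines baseline.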

Experiment [9] is described as follows: ATG_GAL4_TRANS: Attagene TRANS-FACTORIAL HepG2 Assay for GAL4 (Internal Marker) (AID 2282976). Conditions: HepG2 Attagene TRANS GAL4 internal marker reporter. The gist of the method:
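In transfected human HepG2 liver cells dosed 24 h, GAL4 reporter mRNA serves as a baseline marker. Detection by RT-PCR with fluorescent capillary electrophoresis, activity fitted upward relative to DMSO.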

Experiment [10] deals with Estrogen-related receptor gamma (Homo sapiens) (UniProt P62508). Put plainly: ATG_ERRg_TRANS: Attagene TRANS-FACTORIAL HepG2 Assay for human Estrogen-Related Receptor gamma (ERRg) (AID 2282977).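 Note: hits increase reporter signal over DMSO so potencies reflect activators.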 Conditions: HepG2 Attagene TRANS reporter, ERRg transactivation. In a few lines: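 Exogenous NR-Gal4 chimera activity measured as reporter transcript induction after 24 h in transiently transfected HepG2 cells. RNA reverse-transcribed, PCR-amplified, 6-FAM-labelled and resolved by capillary electrophoresis; increase over DMSO baseline.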
Sequence of Estrogen-related receptor gamma (Homo sapiens) (P62508 whole entry, looked up, the tested form may be a part): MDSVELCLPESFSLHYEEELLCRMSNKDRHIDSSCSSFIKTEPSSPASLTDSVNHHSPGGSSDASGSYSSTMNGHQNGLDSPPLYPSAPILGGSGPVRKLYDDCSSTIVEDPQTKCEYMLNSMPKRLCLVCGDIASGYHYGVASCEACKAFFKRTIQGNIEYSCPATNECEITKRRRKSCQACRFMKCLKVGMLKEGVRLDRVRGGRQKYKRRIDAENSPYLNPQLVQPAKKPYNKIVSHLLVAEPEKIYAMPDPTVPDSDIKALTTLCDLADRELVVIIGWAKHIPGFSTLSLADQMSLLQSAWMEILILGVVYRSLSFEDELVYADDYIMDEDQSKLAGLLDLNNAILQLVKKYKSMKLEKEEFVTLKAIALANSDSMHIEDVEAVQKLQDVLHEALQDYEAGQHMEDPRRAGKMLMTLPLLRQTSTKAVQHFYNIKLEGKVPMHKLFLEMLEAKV

Experiment [11] concerns the target Glucocorticoid receptor (Homo sapiens) (UniProt P04150). Put plainly: ATG_GR_TRANS: Attagene TRANS-FACTORIAL HepG2 Assay for human Glucocorticoid Receptor (GR) (AID 2282978).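 Note: activators score as hits since higher reporter transcript over DMSO is fitted.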 The note with it: HepG2 Attagene TRANS GR reporter, mRNA transcription. In a few lines:
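Transiently transfected HepG2 cells express chimeric NR-GAL4 proteins acting on GAL4-UAS reporter units. Compounds are applied for 24 h. mRNA induction over DMSO is measured by capillary electrophoresis.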

The target in experiment [12] is Bile acid receptor (Homo sapiens) (UniProt Q96RI1). Put plainly: ATG_FXR_TRANS: Attagene TRANS-FACTORIAL HepG2 Assay for Farnesoid X Receptor (FXR) (AID 2282979).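 Note: hits raise reporter mRNA above DMSO so AC50 marks FXR activation.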 The note with it: HepG2 Attagene TRANS FXR-GAL4 reporter transcription. The gist of the method: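 Reporter transcripts from transfected HepG2 cells were measured 24 h after dosing, using RT-PCR with capillary electrophoresis of 6-FAM-labelled fragments. The read-out reflects activity of exogenous FXR-Gal4 chimera on GAL4-UAS units, with induction relative to DMSO.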
Sequence of Bile acid receptor (Homo sapiens) (Q96RI1 whole entry, looked up, the tested form may be a part): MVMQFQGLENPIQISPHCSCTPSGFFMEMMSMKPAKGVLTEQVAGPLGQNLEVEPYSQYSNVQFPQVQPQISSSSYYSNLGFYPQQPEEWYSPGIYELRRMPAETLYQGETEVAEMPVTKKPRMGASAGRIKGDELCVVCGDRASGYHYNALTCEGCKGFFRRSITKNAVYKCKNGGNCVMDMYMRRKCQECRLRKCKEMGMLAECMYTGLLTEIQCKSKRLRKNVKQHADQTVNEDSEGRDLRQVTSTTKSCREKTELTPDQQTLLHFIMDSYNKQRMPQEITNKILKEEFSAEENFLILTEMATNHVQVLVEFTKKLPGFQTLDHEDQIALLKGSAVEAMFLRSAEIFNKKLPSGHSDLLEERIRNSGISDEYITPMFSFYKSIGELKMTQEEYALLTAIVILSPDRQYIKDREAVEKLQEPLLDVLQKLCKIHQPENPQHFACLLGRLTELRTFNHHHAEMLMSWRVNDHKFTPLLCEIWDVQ

Experiment [13] deals with Oxysterols receptor LXR-alpha (Homo sapiens) (UniProt Q13133). Put plainly: ATG_LXRa_TRANS: Attagene TRANS-FACTORIAL HepG2 Assay for human Liver X Receptor alpha (LXRa) (AID 2282980). The note with it: HepG2 Attagene TRANS reporter, LXRa transactivation. The gist of the method: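 Chemical-induced reporter mRNA measured by RT-PCR with fluorescent labelling and capillary electrophoresis after 24 h dosing of transiently transfected HepG2 cells expressing exogenous NR-Gal4 chimeras; increases scored against DMSO baseline.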
Sequence of Oxysterols receptor LXR-alpha (Homo sapiens) (Q13133 whole entry, looked up, the tested form may be a part): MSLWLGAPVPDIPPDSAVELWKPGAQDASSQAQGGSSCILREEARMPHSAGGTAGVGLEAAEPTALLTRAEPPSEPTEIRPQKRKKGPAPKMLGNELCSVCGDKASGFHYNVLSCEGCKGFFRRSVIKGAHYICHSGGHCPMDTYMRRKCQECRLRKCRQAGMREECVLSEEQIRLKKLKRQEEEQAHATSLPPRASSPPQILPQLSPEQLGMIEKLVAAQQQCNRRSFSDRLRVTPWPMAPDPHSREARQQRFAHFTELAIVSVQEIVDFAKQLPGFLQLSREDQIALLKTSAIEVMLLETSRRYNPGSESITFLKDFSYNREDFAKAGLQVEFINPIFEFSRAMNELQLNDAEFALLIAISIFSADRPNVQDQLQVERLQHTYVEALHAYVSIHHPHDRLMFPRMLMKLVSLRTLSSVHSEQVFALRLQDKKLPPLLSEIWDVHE

The target of experiment [14] is Oxysterols receptor LXR-beta (Homo sapiens) (UniProt P55055). Put plainly: ATG_LXRb_TRANS: Attagene TRANS-FACTORIAL HepG2 Assay for human Liver X Receptor beta (LXRb) (AID 2282981). The note with it: HepG2 Attagene TRANS GAL4-LXRb reporter, mRNA. In a few lines:
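Multiplexed reporter assay, HepG2, 24 h dosing. Fluorescence of labelled RT-PCR products after capillary electrophoresis gives transcript level; positive fitting direction relative to DMSO.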

For experiment [15], the target named is Hepatocyte nuclear factor 4-alpha (Homo sapiens) (UniProt P41235). The experiment in a line: ATG_HNF4a_TRANS: Attagene TRANS-FACTORIAL HepG2 Assay for human Hepatocyte Nuclear Factor 4 alpha (HNF4a) (AID 2282982). The note with it: HepG2 HNF4a transactivation reporter, mRNA readout. In a few lines:
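Endpoint reflects transcriptional activation of a GAL4-UAS reporter by an HNF4a-GAL4 chimera in transfected HepG2 cells, 24 h post-dosing. Fluorescence from RT-PCR products separated by capillary electrophoresis; DMSO baseline.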

Experiment [16] is described as follows: ATG_M_06_TRANS: Attagene TRANS-FACTORIAL HepG2 Assay for M06 Transcription Factor (Internal Marker) (AID 2282983). The note with it: HepG2 Attagene TRANS M06 internal marker reporter. In a few lines:
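Background-control reporter readout: after 24 h chemical exposure of transiently transfected HepG2 (GAL4-UAS reporter units), mRNA quantified by RT-PCR with fluorescent labeling and capillary electrophoresis. Gain-of-signal fitting against DMSO baseline.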

Experiment [17] in a line: ATG_M_32_TRANS: Attagene TRANS-FACTORIAL HepG2 Assay for M32 Transcription Factor (Internal Marker) (AID 2282984). Conditions: HepG2 Attagene TRANS M32 internal marker reporter. In a few lines: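 Internal-marker readout from a multiplexed transcription reporter panel. HepG2 cells were transfected with GAL4-UAS reporter units, treated 24 hours, and reporter transcript levels determined by fluorescence after RT-PCR and capillary separation.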

Experiment [18] addresses Nuclear receptor subfamily 4 group A member 2 (Homo sapiens) (UniProt P43354). Put plainly: ATG_NURR1_TRANS: Attagene TRANS-FACTORIAL HepG2 Assay for human Nuclear Receptor Related Protein 1 (NURR1) (AID 2282985). Conditions: HepG2 Attagene TRANS reporter, mRNA readout. The gist of the method: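 Endpoint: reporter mRNA increase relative to DMSO. HepG2 cells transfected with reporter units, treated 24 h; RNA processed by RT-PCR, labelling, HpaI digestion and capillary electrophoresis.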

In experiment [19] the target is Transcriptional activator Myb (Homo sapiens) (UniProt P10242). Put plainly: ATG_Myb_CIS: Attagene CIS-FACTORIAL HepG2 Assay for human Myeloblastosis (Myb) Proto-Oncogene Transcription Factor (AID 2282986; active = hit-call score of the fitted dose curve at least 0.9, where 1 is the maximum; inactive = score below 0.9). The note with it: HepG2 Attagene CIS-FACTORIAL Myb reporter transcription; actives raise or lower the signal. In a few lines: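 Using HepG2 liver cells bearing transiently transfected cis-promoter reporter constructs, the assay measures induction or loss of reporter mRNA after 24 hours of dosing. Detection used fluorescently labeled RT-PCR products separated by capillary electrophoresis.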
Sequence of Transcriptional activator Myb (Homo sapiens) (P10242 whole entry, looked up): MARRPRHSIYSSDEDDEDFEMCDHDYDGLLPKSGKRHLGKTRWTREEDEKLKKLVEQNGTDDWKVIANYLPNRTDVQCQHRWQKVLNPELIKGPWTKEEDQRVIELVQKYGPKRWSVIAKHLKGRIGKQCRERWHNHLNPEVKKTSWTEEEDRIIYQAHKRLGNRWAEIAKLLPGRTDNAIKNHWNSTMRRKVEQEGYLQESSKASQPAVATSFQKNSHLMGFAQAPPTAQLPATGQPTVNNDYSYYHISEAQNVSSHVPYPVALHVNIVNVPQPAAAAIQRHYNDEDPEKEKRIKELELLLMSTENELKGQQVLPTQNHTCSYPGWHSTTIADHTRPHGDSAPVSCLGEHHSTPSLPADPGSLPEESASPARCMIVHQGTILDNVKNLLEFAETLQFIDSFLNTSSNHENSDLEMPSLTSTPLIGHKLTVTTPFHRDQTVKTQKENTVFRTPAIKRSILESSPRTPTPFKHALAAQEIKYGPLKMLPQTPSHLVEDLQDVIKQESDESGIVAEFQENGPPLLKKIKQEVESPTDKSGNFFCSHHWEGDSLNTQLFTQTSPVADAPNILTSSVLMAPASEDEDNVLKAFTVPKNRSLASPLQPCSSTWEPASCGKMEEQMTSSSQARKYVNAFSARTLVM

In experiment [20] the target is Nuclear respiratory factor 1 (Homo sapiens) (UniProt Q16656). The experiment in a line: ATG_NRF1_CIS: Attagene CIS-FACTORIAL HepG2 Assay for human Nuclear Respiratory Factor 1 (NRF1) Orphan Gene (AID 2282987; active = hit-call score of the fitted dose curve at least 0.9, where 1 is the maximum; inactive = score below 0.9). The note with it: HepG2 NRF1 cis-element reporter, Attagene multiplex; actives raise or lower the signal. The gist of the method: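 Reporter mRNA induction or loss in HepG2 cells after 24 h dosing; cis-regulated reporter constructs report endogenous transcription-factor activity. Quantified by RT-PCR/capillary electrophoresis fluorescence, DMSO-referenced.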
Sequence of Nuclear respiratory factor 1 (Homo sapiens) (Q16656 whole entry, looked up): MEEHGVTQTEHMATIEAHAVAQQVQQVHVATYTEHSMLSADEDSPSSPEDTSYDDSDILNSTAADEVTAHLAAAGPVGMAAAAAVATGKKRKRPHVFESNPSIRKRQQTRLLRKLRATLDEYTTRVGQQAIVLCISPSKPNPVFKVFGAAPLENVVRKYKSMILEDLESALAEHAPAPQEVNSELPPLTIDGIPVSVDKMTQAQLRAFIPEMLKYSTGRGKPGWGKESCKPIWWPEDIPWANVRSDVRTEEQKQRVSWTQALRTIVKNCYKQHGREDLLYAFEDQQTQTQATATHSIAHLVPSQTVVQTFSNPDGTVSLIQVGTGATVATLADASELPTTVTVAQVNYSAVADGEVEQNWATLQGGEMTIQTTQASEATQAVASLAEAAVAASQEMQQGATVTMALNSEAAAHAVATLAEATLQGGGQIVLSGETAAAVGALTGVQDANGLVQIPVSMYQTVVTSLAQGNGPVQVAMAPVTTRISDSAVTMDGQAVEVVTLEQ

Outcome and AC50 data for 4 compounds are collected here from PubChem BioAssay (EPA / NIEHS).

Molecules are shown by their SMILES. Values joined by “and” are separate entries in the source; they are usually repeats but may differ in a detail not shown here. Equal entries are not always repeated. Inconclusive results are not listed. The source holds several records for some structures; these can differ, active in one and inactive in another. Active and inactive are the calls of the source. Rule for the calls, unless noted: active = hit-call score of the fitted dose curve at least 0.9, where 1 is the maximum; inconclusive = response in the unintended direction; inactive = score below 0.9.

Sequence of X-box-binding protein 1 (Homo sapiens) (P17861 whole entry, looked up): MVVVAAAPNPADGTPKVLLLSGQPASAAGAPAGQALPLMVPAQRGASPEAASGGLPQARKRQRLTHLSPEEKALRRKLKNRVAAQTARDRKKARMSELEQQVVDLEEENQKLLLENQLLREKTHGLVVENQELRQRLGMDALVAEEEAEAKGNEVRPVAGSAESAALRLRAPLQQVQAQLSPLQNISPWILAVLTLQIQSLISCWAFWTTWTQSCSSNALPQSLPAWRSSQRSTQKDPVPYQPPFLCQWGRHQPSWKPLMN
Sequence of Oxysterols receptor LXR-beta (Homo sapiens) (P55055 whole entry, looked up, the tested form may be a part): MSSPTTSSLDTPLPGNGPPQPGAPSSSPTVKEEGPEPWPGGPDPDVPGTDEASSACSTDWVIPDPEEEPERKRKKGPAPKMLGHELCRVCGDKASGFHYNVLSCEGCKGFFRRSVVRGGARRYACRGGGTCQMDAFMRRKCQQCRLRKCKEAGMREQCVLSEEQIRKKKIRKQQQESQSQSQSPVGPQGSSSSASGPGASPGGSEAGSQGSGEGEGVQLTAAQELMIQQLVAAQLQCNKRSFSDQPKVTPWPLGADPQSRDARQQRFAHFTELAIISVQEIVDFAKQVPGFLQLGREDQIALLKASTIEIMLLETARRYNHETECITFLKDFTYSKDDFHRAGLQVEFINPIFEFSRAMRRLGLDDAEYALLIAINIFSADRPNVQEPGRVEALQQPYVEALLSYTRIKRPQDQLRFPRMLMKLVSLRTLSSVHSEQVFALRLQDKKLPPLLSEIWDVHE
Sequence of Glucocorticoid receptor (Homo sapiens) (P04150 whole entry, looked up, the tested form may be a part): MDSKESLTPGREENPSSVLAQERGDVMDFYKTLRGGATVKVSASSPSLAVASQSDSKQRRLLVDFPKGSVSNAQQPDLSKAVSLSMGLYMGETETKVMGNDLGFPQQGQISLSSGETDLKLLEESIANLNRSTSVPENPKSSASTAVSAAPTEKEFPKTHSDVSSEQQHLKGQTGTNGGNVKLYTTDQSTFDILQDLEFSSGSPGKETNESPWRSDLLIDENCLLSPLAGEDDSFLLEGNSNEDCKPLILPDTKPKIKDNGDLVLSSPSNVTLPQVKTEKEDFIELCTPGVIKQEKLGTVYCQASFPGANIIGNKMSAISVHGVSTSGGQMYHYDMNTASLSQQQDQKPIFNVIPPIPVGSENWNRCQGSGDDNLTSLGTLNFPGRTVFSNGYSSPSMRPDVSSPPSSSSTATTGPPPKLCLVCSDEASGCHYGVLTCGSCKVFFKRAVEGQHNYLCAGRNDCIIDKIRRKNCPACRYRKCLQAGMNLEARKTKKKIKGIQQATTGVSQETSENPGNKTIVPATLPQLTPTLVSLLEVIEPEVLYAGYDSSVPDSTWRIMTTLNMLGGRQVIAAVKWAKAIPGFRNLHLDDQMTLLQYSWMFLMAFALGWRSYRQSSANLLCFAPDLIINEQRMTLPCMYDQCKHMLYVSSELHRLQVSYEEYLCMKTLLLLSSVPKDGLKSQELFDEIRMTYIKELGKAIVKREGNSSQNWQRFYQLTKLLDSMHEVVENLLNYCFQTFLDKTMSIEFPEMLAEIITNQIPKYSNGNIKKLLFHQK
Sequence of Nuclear receptor subfamily 1 group I member 3 (Homo sapiens) (Q14994 whole entry, looked up, the tested form may be a part): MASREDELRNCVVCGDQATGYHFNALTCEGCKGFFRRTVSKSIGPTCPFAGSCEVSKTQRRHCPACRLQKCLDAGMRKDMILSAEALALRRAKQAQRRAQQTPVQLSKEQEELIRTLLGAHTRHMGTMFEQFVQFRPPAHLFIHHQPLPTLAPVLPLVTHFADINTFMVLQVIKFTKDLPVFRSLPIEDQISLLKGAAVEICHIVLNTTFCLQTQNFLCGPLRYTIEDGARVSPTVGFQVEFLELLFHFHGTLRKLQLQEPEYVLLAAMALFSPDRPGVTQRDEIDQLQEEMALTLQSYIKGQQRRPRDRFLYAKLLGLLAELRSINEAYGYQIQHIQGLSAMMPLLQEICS
Sequence of Estrogen receptor (Homo sapiens) (P03372 whole entry, looked up, the tested form may be a part): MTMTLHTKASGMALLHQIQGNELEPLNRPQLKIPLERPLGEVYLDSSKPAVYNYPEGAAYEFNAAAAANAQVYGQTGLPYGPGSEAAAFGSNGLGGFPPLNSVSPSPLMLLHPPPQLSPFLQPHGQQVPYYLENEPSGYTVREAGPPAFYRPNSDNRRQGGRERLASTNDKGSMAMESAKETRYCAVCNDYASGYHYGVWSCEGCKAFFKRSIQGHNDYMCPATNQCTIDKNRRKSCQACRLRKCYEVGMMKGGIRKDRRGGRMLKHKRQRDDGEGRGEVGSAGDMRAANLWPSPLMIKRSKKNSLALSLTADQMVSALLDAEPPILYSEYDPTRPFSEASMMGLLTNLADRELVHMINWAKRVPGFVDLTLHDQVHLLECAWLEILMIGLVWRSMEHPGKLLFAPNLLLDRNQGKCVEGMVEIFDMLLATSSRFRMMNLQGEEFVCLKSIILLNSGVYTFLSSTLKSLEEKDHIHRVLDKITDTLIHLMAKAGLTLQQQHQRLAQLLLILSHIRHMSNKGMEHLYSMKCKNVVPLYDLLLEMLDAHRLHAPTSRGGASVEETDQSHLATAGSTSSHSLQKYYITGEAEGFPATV

For `OCCC(F)(F)C(F)(F)C(F)(F)C(F)(F)F`, the call in experiment [1], in experiment [2], in experiment [3], in experiment [4], in experiment [5] and in experiment [6] was inactive. Besides, the compound was classed as inactive in experiment [7], in [8], in [9], in experiment [10], in [11] and in experiment [12]. Moreover, the compound was called inactive in experiment [13], in experiment [14], in [15], in experiment [16], in experiment [17] and in [18]. In addition, the outcome in experiment [19] was inactive.
The AC50 is the midpoint of the concentration-response curve, whichever way the signal moves. For the compound `O=C(O)c1cccc(C[C@@H]2COc3ccc(OCc4nc5cc(F)ccc5s4)cc3[C@@H]2O)c1`, the outcome in experiment [1], in experiment [2], in experiment [3], in [4], in experiment [5] and in [8] was inactive. Moreover, the outcome in experiment [11], in [17], in [18] and in [19] was inactive. Also, in experiment [7], the half-maximal activity concentration (AC50) is 160 µM (active).
`NC(=O)N(O)[C@@H]1COc2cc(OCc3ccccc3)ccc21`: the compound was classed as inactive in experiment [1], in experiment [2], in experiment [3], in experiment [4], in experiment [5] and in [7]. The call in [9], in [11], in experiment [12], in experiment [13], in [14] and in [15] was inactive. For the same compound, the outcome in experiment [16], in experiment [17], in [19] and in experiment [20] was inactive.
Consider `S=P(N1CC1)(N1CC1)N1CC1`, for which the call in experiment [1], in experiment [2], in experiment [3], in [4], in experiment [5] and in experiment [6] was inactive. The result in experiment [7], in experiment [8], in experiment [9], in experiment [10], in experiment [11] and in experiment [12] was inactive. For the same compound, the compound was classed as inactive in experiment [13], in experiment [14], in [15], in [16], in [17] and in experiment [18]. Moreover, the compound was called inactive in [19] and in [20]. Also, the concentration at half-maximal activity (AC50) in experiment [3] is 17 µM (active) and 27.4 µM (active).
